Laboratory results from the supplement of paper PMC4166925.
± gives the standard deviation of the averaged measurements. In all, about 33,000 sequences were measured (“E-score (dimensionless, -0.5 to 0.5)”: median about -0.049, highest 2% from about 0.37 on). The list comes from a sample in which the highest values are over-represented; it also holds similar and randomly drawn sequences.

These sequences were tested on T1, PmTbr T-box DNA-binding domain (GST fusion) (assay: PBM E-score of 8-mer (E-score (dimensionless, -0.5 to 0.5)); Tbr is Tbrain of the sea star Patiria miniata (Pm) or the sea urchin Strongylocentrotus purpuratus (Sp); higher = stronger binding preference). Details: the construct has about 5 more residues each side.
T1 sequence: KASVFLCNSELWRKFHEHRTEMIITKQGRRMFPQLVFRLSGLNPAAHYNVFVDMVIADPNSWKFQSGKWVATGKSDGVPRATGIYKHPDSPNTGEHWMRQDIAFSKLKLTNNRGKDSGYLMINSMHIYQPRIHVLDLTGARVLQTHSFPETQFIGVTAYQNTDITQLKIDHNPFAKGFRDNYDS
Description: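 Universal protein-binding microarray (Agilent AMADID 016060, 60-bp probes with a 35-bp variable region) incubated with 200 nM GST-fused Patiria miniata Tbr T-box DNA-binding domain (residues 272-466) in PBS pH 7.5. Scored for every ungapped 8-mer (given with its reverse complement) by the Universal PBM Analysis Suite as E-score (modified Wilcoxon-Mann-Whitney enrichment, range -0.5 to 0.5; >0.45 counts as bound) and Z-score of median probe intensity. Two replicate arrays (datasets 1 and 2).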

| Sequence | PBM E-score of 8-mer |
| --- | --- |
| CGAACAGC | 0.0465 ± 0.011 |
| CACCTCCG | 0.447 ± 0.0095 |
| TATGTCAA | 0.0912 ± 0.063 |
| CCCCTCGG | -0.194 ± 0.016 |
| ATGGTGCG | 0.187 ± 0.036 |
| CACGTGTA | 0.2502 ± 0.00031 |
| GACCTTGA | -0.166 ± 0.025 |
| CACCTCTG | 0.4165 ± 0.00058 |
| CGCACTCA | 0.161 ± 0.074 |
| GTAAGCAA | -0.113 ± 0.031 |
| GCACACTA | 0.102 ± 0.027 |
| GTGTTACA | 0.386 ± 0.013 |
| GCCCAACA | 0.0617 ± 0.0082 |
| GAGGAGAA | -0.158 ± 0.088 |
| CCTACCAG | 0.00153 ± 0.031 |
| ATATGTCG | 0.134 ± 0.029 |
| AGATGGAC | -0.281 ± 0.02 |
| CCACCCTC | 0.0601 ± 0.017 |
| CAACGCTC | -0.0448 ± 0.0033 |
| AGAAGGGC | -0.11 ± 0.013 |
| TTGAGAAA | 0.0227 ± 0.14 |
| ATCGTCAC | 0.403 ± 0.0068 |
| GAGTGAGA | 0.334 ± 0.017 |
| AACTGTGG | 0.00267 ± 0.0079 |
| ATTGCACG | 0.152 ± 0.033 |

| Sequence | PBM E-score of 8-mer |
| --- | --- |
| AACTAGGC | -0.0964 ± 0.044 |
| TACACCTA | 0.371 ± 0.026 |
| ACACCCAA | 0.368 ± 0.035 |
| ATGTGAGC | 0.0849 ± 0.0062 |
| CTATCACC | 0.431 ± 0.0063 |
| CACGACAC | 0.314 ± 0.0061 |
| CCATCAGG | 0.0307 ± 0.054 |
| CCGTCACC | 0.356 ± 0.03 |
| ATTTTTGA | -0.289 ± 0.044 |
| AGGTGGTA | 0.415 ± 0.0043 |
| AGAACATG | -0.102 ± 0.0022 |
| CGCTAACG | 0.3714 ± 0.0037 |
| AAAGGTGC | 0.422 ± 0.015 |
| GCTGTCAC | 0.3624 ± 0.0017 |
| GAGTGTAA | 0.169 ± 0.061 |
| CGGAAGGA | -0.209 ± 0.012 |
| ATTCTCGG | -0.082 ± 0.071 |
| CGTGCAAA | 0.11 ± 0.0028 |
| ACTAGGTC | -0.143 ± 0.0081 |
| ACGATAAA | 0.122 ± 0.051 |
| GCCACCTA | 0.336 ± 0.033 |
| ATGGTGAC | 0.262 ± 0.049 |
| CCCGACAC | 0.388 ± 0.012 |
| GCTGGTTA | -0.0863 ± 0.064 |
| ATCTACCG | -0.157 ± 0.067 |

| Sequence | PBM E-score of 8-mer |
| --- | --- |
| GAGGTGAA | 0.294 ± 0.0035 |
| GCTGTCAA | 0.323 ± 0.014 |
| CATTAGAC | -0.177 ± 0.0077 |
| AACCTATA | -0.0111 ± 0.13 |
| ATAGGCAT | -0.337 ± 0.021 |
| AGCGAAAG | -0.0461 ± 0.031 |
| ATGCAATA | -0.341 ± 0.0082 |
| ACCTGCGT | 0.112 ± 0.063 |
| CCAGCTGA | -0.0424 ± 0.022 |
| CGAGGTGA | 0.4396 ± 0.0012 |
| ATCCCCAA | -0.227 ± 0.063 |
| AGTGTTTG | 0.275 ± 0.036 |
| GATCGCAC | 0.42 ± 0.018 |
| GCTTGTCA | 0.0851 ± 0.047 |
| CCGGTGAG | 0.0229 ± 0.12 |
| CTTCTCGC | 0.229 ± 0.027 |
| CATCAGGG | -0.024 ± 0.045 |
| GAAGGTCC | -0.1794 ± 0.0013 |
| AACGGGGT | -0.136 ± 0.084 |
| CTAAGTGA | 0.225 ± 0.032 |
| GACTGCGC | -0.107 ± 0.044 |
| GTGTGCGA | 0.3565 ± 0.0019 |
| ACAGCCTC | -0.206 ± 0.14 |
| CGGTGGGC | -0.131 ± 0.04 |
| GACACACC | 0.287 ± 0.073 |

| Sequence | PBM E-score of 8-mer |
| --- | --- |
| ACACTTCA | 0.441 ± 0.017 |
| AGACAGAG | -0.139 ± 0.052 |
| AAAGACAA | -0.172 ± 0.069 |
| AGGTGCCC | 0.0662 ± 0.046 |
| CATAGTAG | -0.286 ± 0.031 |
| CCTCGCAA | 0.118 ± 0.0037 |
| CTTGTCGC | 0.277 ± 0.012 |
| ACGTACTC | 0.061 ± 0.028 |
| CGATGTTA | -0.192 ± 0.016 |
| AAAAGTGA | 0.197 ± 0.059 |
| CAGAAGTA | -0.223 ± 0.0053 |
| ATCGCTTC | 0.0264 ± 0.017 |
| CGTTGACA | 0.405 ± 0.0049 |
| ACATCGTA | -0.0767 ± 0.038 |
| ATCGCGAA | 0.335 ± 0.046 |
| GCGTGACA | 0.365 ± 0.0062 |
| TGACCTAA | -0.228 ± 0.013 |
| AGACAGGC | -0.103 ± 0.03 |
| ATGTGTTC | 0.156 ± 0.025 |
| CGTGAGAA | 0.349 ± 0.039 |
| GAAATAGA | -0.125 ± 0.036 |
| CTGCCCTC | -0.067 ± 0.048 |
| GACACTGA | 0.157 ± 0.016 |
| GGAGGAGA | -0.011 ± 0.0051 |
| GTTCGCGA | 0.338 ± 0.019 |

| Sequence | PBM E-score of 8-mer |
| --- | --- |
| AGACCACT | -0.234 ± 0.093 |
| AGGCGAAA | -0.0128 ± 0.028 |
| CGCAACAC | 0.356 ± 0.033 |
| CTATGCAC | -0.129 ± 0.042 |
| CGTGTCAA | 0.4335 ± 0.00096 |
| CATGACAA | 0.204 ± 0.047 |
| AAGGTGAA | 0.185 ± 0.013 |
| AGCCCCAG | -0.138 ± 0.057 |
| GGCACCCC | 0.244 ± 0.03 |
| CTCCACAC | 0.341 ± 0.0092 |
| CGTCACCC | 0.373 ± 0.021 |
| AGACTTTG | -0.00767 ± 0.055 |
| CACCTTCG | 0.431 ± 0.02 |
| ACTTCGAC | 0.14 ± 0.024 |
| GACCTTTA | -0.207 ± 0.088 |
| TACCTCAA | -0.132 ± 0.028 |
| CGCAGGCC | -0.171 ± 0.036 |
| CCACCTGA | 0.172 ± 0.044 |
| AACTTAGA | -0.157 ± 0.055 |
| GCAATTCA | 0.0777 ± 0.042 |
| CGCACGTC | 0.354 ± 0.02 |
| GCCTTTCA | -0.0251 ± 0.074 |
| CGAGACTC | 0.0667 ± 0.093 |
| CCGTTGGC | 0.151 ± 0.01 |
| CTCAACAC | 0.321 ± 0.029 |

| Sequence | PBM E-score of 8-mer |
| --- | --- |
| CTCCCAAC | -0.0412 ± 0.0027 |
| AACTGACG | 0.102 ± 0.036 |
| CCCACACC | 0.43 ± 0.019 |
| ATCACCCA | 0.276 ± 0.021 |
| TCACCTAA | 0.383 ± 0.0065 |
| CACTGCTG | -0.132 ± 0.038 |
| CTGCCAAC | 0.0539 ± 0.0096 |
| GACCTCGA | -0.0343 ± 0.13 |
| CTGTGGAC | -0.104 ± 0.0043 |
| CGTGAACA | 0.321 ± 0.021 |
| AAAGGTGA | 0.398 ± 0.025 |
| CTGTTGAA | -0.0551 ± 0.1 |
| CACCTGCG | 0.429 ± 0.019 |
| CCAGAGCC | -0.17 ± 0.0096 |
| AAACAGGG | -0.081 ± 0.025 |
| CTGTTAAA | 0.23 ± 0.015 |
| CAAACCCC | -0.155 ± 0.069 |
| GAACCGTC | -0.07 ± 0.048 |
| GGCACCGA | -0.0859 ± 0.03 |
| CCCACCTA | 0.184 ± 0.016 |
| CAGCGATA | 0.0152 ± 0.0054 |
| CAGTGGAG | -0.068 ± 0.012 |
| TGAAGCAA | -0.229 ± 0.055 |
| CTGACACA | 0.344 ± 0.013 |
| AAAGGTAC | -0.152 ± 0.021 |

| Sequence | PBM E-score of 8-mer |
| --- | --- |
| CCACACCG | 0.134 ± 0.063 |
| TACACCAA | 0.0439 ± 0.018 |
| ACTCTCCG | -0.0258 ± 0.0077 |
| AACACCTG | 0.472 ± 0.0011 |
| ACACGTGC | 0.387 ± 0.023 |
| TAGTGTCA | 0.395 ± 0.027 |
| AGTGCCAC | 0.287 ± 0.014 |
| ACGTGTTG | 0.3744 ± 0.0004 |
| ACTGACAC | 0.379 ± 0.012 |
| ACACCTGG | 0.466 ± 0.0053 |
| ACGAACTG | 0.0451 ± 0.03 |
| ACACCTTG | 0.481 ± 0.0055 |
| GGACCTAA | -0.0476 ± 0.0062 |
| ACTTCACA | 0.336 ± 0.011 |
| ATGTGTGG | 0.3184 ± 0.0012 |
| ATGTCCAG | -0.0643 ± 0.0044 |
| ATGTGAGA | 0.429 ± 0.0081 |
| CTGTTCTC | 0.0542 ± 0.017 |
| ACACCCAG | 0.339 ± 0.021 |
| CAGCGTGA | 0.266 ± 0.0088 |
| AACGCCTA | 0.279 ± 0.034 |
| AGTTCACC | -0.0448 ± 0.0017 |
